Screening results as filed in PubChem BioAssay.
Mtb MenB inh = M. tuberculosis MenB inhibitors, primary screen, biochemical, absorbance | 0.43% of 100,000 active | MenB enzyme assay, absorbance read-out | inhibition, % (no concentration beside the values) | 1,4-dihydroxy-2-naphthoyl-CoA synthase (Mycobacterium tuberculosis (strain ATCC 25618 / … | AID 540299, 2011; in the data active = inhibition above about 21%, passing the limit was not always enough
MbtI inh = MbtI salicylate synthase inhibitors, primary screen, biochemical, fluorescence intensity; P9WFX0; purified MbtI enzyme, fluorescence intensity read-out; inhibition, % (concentration not given with the values); 0.89% of 100,000 active; in the data active = inhibition mostly above about 56%, no sharp cut-off; inactive = mostly below about 77%
Target sequence (P9WFX0 whole entry, looked up): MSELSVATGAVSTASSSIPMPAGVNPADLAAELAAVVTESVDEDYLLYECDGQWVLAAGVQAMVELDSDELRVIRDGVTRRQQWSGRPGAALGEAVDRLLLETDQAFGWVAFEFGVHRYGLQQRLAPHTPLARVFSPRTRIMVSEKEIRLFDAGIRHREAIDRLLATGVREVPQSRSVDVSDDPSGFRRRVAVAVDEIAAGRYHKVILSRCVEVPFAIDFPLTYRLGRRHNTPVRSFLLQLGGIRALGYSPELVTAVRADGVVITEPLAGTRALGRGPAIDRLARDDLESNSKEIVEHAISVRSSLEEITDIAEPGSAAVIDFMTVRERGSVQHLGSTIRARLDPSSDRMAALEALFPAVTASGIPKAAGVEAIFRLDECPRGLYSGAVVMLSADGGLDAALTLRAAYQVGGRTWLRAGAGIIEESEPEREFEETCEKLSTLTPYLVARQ
AID504770 = growth inhibition of E. coli YBA685, primary screen, V. cholerae RctB inhibitors; z-score (concentration not given with the values); 0.27% of 130,000 active; E. coli YBA685 rctB-dependent plasmid, OD600 growth, 3 h; stronger effect = lower value; in the data active = z-score below about -2, passing the limit was not always enough
PV pol inh = poliovirus RdRp elongation inhibitors, primary screen, biochemical, fluorescence polarization, total intensity; poliovirus polymerase elongation; stronger effect = lower value; % elongation, % (compound at 16.7 µg/mL); AID 588519, 2011; Genome polyprotein (Poliovirus type 1 (strain Mahoney)), P03300; 0.66% of 150,000 active; in the data active = % elongation below about 90%
* = called active by the depositor; x = no result given. In the library only some 1.4% were active in any assay of this set; here they are far more common.

SMILES	Mtb MenB inh	MbtI inh	AID504770	PV pol inh
O=c1cc(-c2c(F)c(F)c(F)c(F)c2F)oc2c(F)c(F)c(F)c(F)c12	-30.6	28.7	2.6	90.0*
CC1(C)CC2CC(C)(CN2C(=O)COC(=O)C2CCN(c3ccc(C(F)(F)F)cn3)CC2)C1 (stereo not drawn)	-51.2	30.9	0.25	106.0
O=C(c1ccccc1O)N1CCN(c2ccccc2)CC1	-6.3	-10.8	-0.35	98.0
CCCn1c(=O)[nH][nH]c1=S	3.4	87.8*	-0.15	100.0
OCCN1CN(Cc2cccc(Cl)c2)Cn2c1nc1ccccc12	-15.2	-9.1	1.65	111.0
CN(C)c1ccc(NC(=S)c2ccccn2)cc1	-61.3	68.5*	-1.2	103.0
COC(=O)c1c(-c2cccs2)csc1NC(=O)c1ccc(C(C)C)cc1	x	x	x	67.0*
CC(C)CN(C(=O)CN1CCN(c2ncccn2)CC1)C1CCS(=O)(=O)C1 (stereo not drawn)	2.7	-6.8	-0.2	105.0
O=C(CC(C(=O)O)c1cccc(Cl)c1)c1ccccc1 (stereo not drawn)	x	x	0.2	x
CCc1nc(SCc2ccccc2)[nH]c(=O)c1C	0.0	83.2*	-0.3	102.0
Cc1ccc(N2NC(=O)CC2=O)cc1C	12.8	x	-0.45	92.0
CCN(CC)c1ncc2c(=S)[nH]c(=S)[nH]c2n1	-9.4	-5.8	-0.1	100.0
Cc1c(-c2ccccc2)sc(N)c1C(=O)N1CCCCC1	-12.7	83.9	0.25	70.0*
O=C(NCc1ccccc1F)c1cnc(N2CCCC2)nc1	13.8	-1.1	0.85	99.0
COc1ccc(CCN2CC(=O)N3CCCC(C4=CC(=O)C=CC4=O)=C3C2=O)cc1OC	-13.2	98.8*	-0.4	95.0
Cc1cccc(C)c1Nc1nn2c(=O)c3ccccc3nc2s1	-33.4	50.8	-0.8	88.0*
O=C1C2C3c4ccccc4C(c4ccccc43)C2C(=O)N1Cc1ccco1 (stereo not drawn)	22.7*	-1.3	1.25	101.0
CCN1CN=C(Nc2nc(C)c3cc(C)ccc3n2)NC1	-11.7	9.1	-0.8	101.0
S=c1nc(C2CC2)[nH]c2ccccc12	11.9	91.9*	0	98.0
NC(=O)CSc1nc2ccccc2s1	-38.1	82.4*	-0.5	100.0
CC1CCN(C(=O)c2cc(=O)[nH]c3ccccc23)CC1	7.1	13.8	0	99.0
S=C1CSc2ccccc2N1	-12.7	77.7*	-0.8	92.0
NNC(=O)c1nn(-c2ccccc2)c(=O)c2c(N)scc12	1.1	40.9	0.35	91.0
CCN(CC)S(=O)(=O)c1ccc(/C=C/C(=O)OCC(=O)N2CCCCC2)cc1	-6.3	3.4	-0.95	91.0
C=CCN1CCN(Cc2nnnn2Cc2ccc(OC)cc2)CC1	42.3*	1.4	0.85	103.0
SMILES	Mtb MenB inh	MbtI inh	AID504770	PV pol inh
COC(=O)c1ccc(C(=O)OC)cc1	-14.3	x	0.3	105.0
COc1ccc(NC(=O)CN(c2ccc(C)cc2)S(=O)(=O)c2cccs2)cc1OC	x	x	x	103.0
CCn1c(CCC(=O)N2CCN(c3ccccn3)CC2)nc2cc(S(N)(=O)=O)ccc21	-1.1	103.1	0.05	55.0*
CCCn1c(N)c(C(=O)CSc2nnc(-c3ccccc3)o2)c(=O)[nH]c1=O	12.4	-8.1	0.9	105.0
CCN(CC)C(=S)SSC(=S)N(CC)CC	2.6	98.5*	-1.05	99.0
O=C(O)c1ccc2c(c1)N(Cc1ccc(F)cc1)C(=O)/C(=C\c1ccccc1)S2	-20.1	9.1	0.3	106.0
CCN(CC)S(=O)(=O)c1ccc(Cl)c(C(=O)Oc2ccc(C)c(C)c2)c1	-35.7	3.5	0.2	45.0*
O=C(O)CC(SC(=NC1C=CCCC1)N1CCCCC1)C(=O)O (stereo not drawn)	-10.0	x	-0.75	103.0
Cc1cc(N2CCCC2)ccc1/C=C/C1=CCN(C)CC1	10.8	89.2	1.25	64.0*
CCC(C)N1CCN(C2CCCCC2)CC1 (stereo not drawn)	44.3*	-10.6	-0.4	100.0
CC(=O)N1C(C(=O)O)Cc2c([nH]c3ccccc23)C1(C)C (stereo not drawn)	-4.1	x	0	105.0
Cc1cc(C)cc(OC(=O)c2cccnc2)c1	-0.4	6.8	1.2	99.0
CC(C)COc1ccc(C(=S)N2CCCCC2)cc1	-12.5	54.1*	0.85	103.0
O=c1cc(-c2c(F)c(F)c(F)c(F)c2F)oc2ccccc12	x	x	-0.65	x
COc1ccc(C2C(C#N)=C(N)OC(C3CC3)=C2C#N)cc1 (stereo not drawn)	-4.8	-21.1	-0.85	104.0
O=C(C1CCCCC1)N1CCCCCCC1	-19.6	-6.6	0	101.0
CN(c1ccccc1)S(=O)(=O)c1cn(C)c(=O)n(C)c1=O	6.2	-7.2	-0.2	101.0
